Source: PMC4336329 (PLoS ONE, 2015)
Hit rate of the full screen: of about 310,000 compounds, about 2,200 (0.71%) showed an effect of 50% or more. The effect is printed as a negative number. Many of the other results were omitted from the sample, so strong results are more common in it than they were.

target: human ether-à-go-go-related gene (hERG) potassium channel (human, UniProt Q12809); test: primary screen, population patch clamp on CHO cells stably expressing hERG; higher = less effect of the substance
Sequence (Q12809 whole entry, looked up): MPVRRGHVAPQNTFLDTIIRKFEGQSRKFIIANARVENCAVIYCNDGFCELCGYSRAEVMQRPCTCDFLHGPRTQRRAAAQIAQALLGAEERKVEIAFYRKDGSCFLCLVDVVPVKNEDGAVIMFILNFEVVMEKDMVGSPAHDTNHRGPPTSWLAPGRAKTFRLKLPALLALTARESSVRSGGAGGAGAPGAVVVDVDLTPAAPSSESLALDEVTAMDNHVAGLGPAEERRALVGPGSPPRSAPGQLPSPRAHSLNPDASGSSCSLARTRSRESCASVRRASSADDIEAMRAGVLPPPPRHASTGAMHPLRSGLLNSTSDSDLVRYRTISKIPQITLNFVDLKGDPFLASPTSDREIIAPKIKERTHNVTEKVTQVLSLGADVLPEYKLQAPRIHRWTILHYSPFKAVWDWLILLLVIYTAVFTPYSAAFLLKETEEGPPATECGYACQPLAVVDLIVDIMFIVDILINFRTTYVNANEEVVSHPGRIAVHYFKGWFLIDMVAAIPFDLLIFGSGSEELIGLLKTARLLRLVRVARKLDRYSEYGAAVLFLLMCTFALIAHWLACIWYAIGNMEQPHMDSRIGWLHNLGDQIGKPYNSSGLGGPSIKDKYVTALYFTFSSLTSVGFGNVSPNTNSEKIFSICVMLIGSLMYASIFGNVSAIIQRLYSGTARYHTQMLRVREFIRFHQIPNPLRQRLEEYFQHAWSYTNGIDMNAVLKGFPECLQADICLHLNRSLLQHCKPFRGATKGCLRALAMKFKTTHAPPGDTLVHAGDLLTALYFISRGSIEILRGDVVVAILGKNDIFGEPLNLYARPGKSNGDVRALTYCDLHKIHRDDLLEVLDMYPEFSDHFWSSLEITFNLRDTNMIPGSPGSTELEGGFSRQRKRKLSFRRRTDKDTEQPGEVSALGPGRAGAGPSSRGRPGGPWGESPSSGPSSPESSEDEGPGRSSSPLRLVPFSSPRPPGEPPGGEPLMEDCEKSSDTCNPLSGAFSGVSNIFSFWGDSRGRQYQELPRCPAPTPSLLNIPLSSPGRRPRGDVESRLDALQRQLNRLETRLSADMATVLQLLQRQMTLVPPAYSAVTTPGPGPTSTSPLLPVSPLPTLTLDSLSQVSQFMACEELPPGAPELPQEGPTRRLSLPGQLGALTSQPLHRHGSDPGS
Description: Briefly, Chinese hamster ovary (CHO) cells stably expressing the hERG channel were dislodged from tissue culture flasks and dispensed into PPC plates. […] During the recording, background leak currents were estimated by a 100 ms step to -80 mV from an initial holding potential of -70 mV and subtracted from the subsequent current measurement. The campaign was conducted in two phases using slight differences in recording protocol. In the first phase, the initial voltage pulse used a 100 ms step to -30 mV from a holding potential of -70 mV, a 2 s conditioning step to +25 mV, and a 2 s test step to -30 mV. During the second phase of the screen, the potential during the conditioning step was raised to +45 mV. In both phases of the campaign, a secondary voltage pulse was applied using the same parameters as the second phase initial pulse. The initial and secondary pulses were applied in the absence of compound, and upon application of 1 μM and 10 μM test concentrations. Small molecule effects on hERG current density were quantified by […].

Going from `O=C(CSCc1ccccc1)N/N=C/c1cc2c(cc1Br)OCO2` to `N#Cc1c(-c2ccccc2)cc(-c2ccc3c(c2)OCO3)[nH]c1=O`, the “hERG current change (%, negative = inhibition) at 1uM” value rises from 8.61% to 11%.

Going from `CSc1nnc(Cc2sc(-c3ccccc3)nc2-c2ccccc2)o1` to `COc1ccc(-c2nc(C#N)c(NCCc3ccccc3)o2)cc1OC`, the “hERG current change (%, negative = inhibition) at 1uM” value falls from 12.1% to 10.5%.

First: OCCC1CN(Cc2cccn2-c2cccnc2)CCN1CCc1ccccc1 (stereo not drawn)
Second: OCCC1CN(Cc2cccn2-c2cccnc2)CCN1Cc1ccccc1 (stereo not drawn)
The “hERG current change (%, negative = inhibition) at 1uM” value of the first is lower: -37.5% for the first, -7.57% for the second.

Going from `CC(C)=CCN1CCN(Cc2cccn2-c2ncccn2)CC1CCO` (stereo not drawn) to `OCCC1CN(Cc2cccn2-c2ncccn2)CCN1Cc1ccccc1` (stereo not drawn), the “hERG current change (%, negative = inhibition) at 1uM” value falls from -3.9% to -33.4%.

First: OCCC1CN(Cc2cccn2-c2ncccn2)CCN1CCc1ccccc1 (stereo not drawn)
Second: OCCC1CN(Cc2cccn2-c2ncccn2)CCN1Cc1ccc(F)cc1 (stereo not drawn)
The “hERG current change (%, negative = inhibition) at 1uM” value of the first is higher: -44.6% for the first, -74.7% for the second.

Going from `COc1ccc(CN2CCN(Cc3cccn3-c3ncccn3)CC2CCO)c(C)c1C` (stereo not drawn) to `CCOc1ccc(CN2CCN(Cc3cccn3-c3ncccn3)CC2CCO)cc1` (stereo not drawn), the “hERG current change (%, negative = inhibition) at 1uM” value falls from -80.4% to -84%.

Going from `COc1cccc(CN2CCN(Cc3cccn3-c3cccnc3)CC2CCO)c1` (stereo not drawn) to `CCOc1ccc(CN2CCN(Cc3cccn3-c3cccnc3)CC2CCO)cc1` (stereo not drawn), the “hERG current change (%, negative = inhibition) at 1uM” value falls from -62.2% to -86.3%.

Compared with `COc1ccc(CN2CCN(CC3CC3)CC2CCO)c(C)c1C` (stereo not drawn), `COc1ccc(CN2CCN(Cc3ccon3)CC2CCO)c(C)c1C` (stereo not drawn) is lower in “hERG current change (%, negative = inhibition) at 1uM” value: 13.2% for the first, 2.93% for the second.

First: OCCC1CN(Cc2cccn2-c2ncccn2)CCN1C1CCCC1 (stereo not drawn)
Second: CC(C)CCN1CCN(Cc2cccn2-c2cccnc2)CC1CCO (stereo not drawn)
The “hERG current change (%, negative = inhibition) at 1uM” value of the first is higher: 0.978% for the first, -9.84% for the second.

Compared with `CCC(C)NC(=O)C(=O)NCc1ccncc1` (stereo not drawn), `CCCCC(C(=O)O)C(C)CC(=O)Nc1cccc(C(=O)O)c1` (stereo not drawn) is lower in “hERG current change (%, negative = inhibition) at 1uM” value: 10.8% for the first, 3.02% for the second.

Compared with `CN1CCN(NC(=O)c2ccccc2F)CC1`, `Cc1ccc(F)cc1NC(=O)CN1CCN(Cc2ccccc2)CC1` is lower in “hERG current change (%, negative = inhibition) at 1uM” value: 11.7% for the first, -16.8% for the second.

Going from `COc1ccc(CC(=O)Oc2cc(C)[nH]c(=O)c2[N+](=O)[O-])cc1` to `COc1cccc(CNc2ccc([N+](=O)[O-])cc2C)c1`, the “hERG current change (%, negative = inhibition) at 1uM” value rises from 4.19% to 10.7%.

Compared with `COc1ccc(-c2csc(/C=C/c3ccc4c(c3)OCO4)n2)cc1OC`, `COc1ccc(NC(=O)c2cc3c(=O)n4ccccc4nc3n2C)cc1OC` is higher in “hERG current change (%, negative = inhibition) at 1uM” value: 2.68% for the first, 11.4% for the second.

Compared with `CN(c1ncnc(N)c1[N+](=O)[O-])C1CCCCC1`, `COc1ccc(NC(=O)C/C(C)=N/NC(=O)C(=O)NC2CCCCC2)c(OC)c1` is lower in “hERG current change (%, negative = inhibition) at 1uM” value: 12.5% for the first, -3.65% for the second.

Compared with `Cc1ccc(S(=O)(=O)N2CCC(C(=O)N3CCC3)CC2)cc1`, `O=C(Nc1ccon1)C1CCN(S(=O)(=O)c2cccs2)CC1` is lower in “hERG current change (%, negative = inhibition) at 1uM” value: 11.3% for the first, -4.01% for the second.

Compared with `CC(C)OC(=O)COc1cc(O)c2c(=O)cc(-c3ccccc3)oc2c1`, `COc1cccc(NC(=O)c2cc3c(=O)n4ccccc4nc3n(CC(C)C)c2=N)c1` is lower in “hERG current change (%, negative = inhibition) at 1uM” value: 10.8% for the first, -87.5% for the second.

First: CCOC(=O)C1CCCN(CCCc2ccccc2)C1 (stereo not drawn)
Second: CCCC(=O)Nc1nnc(CCc2ccccc2)s1.Cl
The “hERG current change (%, negative = inhibition) at 1uM” value of the first is lower: -2.62% for the first, 12.1% for the second.

Compared with `COc1ccccc1-c1ccc(=O)n(CC(=O)NCc2cccs2)n1`, `O=C(Cn1cnc2c(NC(=O)OCc3ccccc3)ncnc21)NCc1ccccn1` is lower in “hERG current change (%, negative = inhibition) at 1uM” value: 15.8% for the first, 0.393% for the second.

Compared with `COCCC(=O)N1CCC(Oc2ccc(C(=O)N3C[C@@H]4CCC[C@H]3C4)cc2)CC1`, `COc1ccc(/C=C/CN2CCC(Oc3ccc(C(=O)N4CCCCC4)cc3)CC2)cc1` is lower in “hERG current change (%, negative = inhibition) at 1uM” value: 5.49% for the first, -15.6% for the second.

Going from `OC[C@H]1O[C@@H](Oc2ccc3cc(Br)ccc3c2)[C@H](O)[C@@H](O)[C@H]1O` to `Cc1cccc(OCCSCc2nc3ccccc3[nH]2)c1`, the “hERG current change (%, negative = inhibition) at 1uM” value rises from 4.75% to 12.1%.

Compared with `OCCC1CN(Cc2cccn2-c2cccnc2)CCN1Cc1ccc(F)cc1` (stereo not drawn), `N=c1c(C(=O)NCCN2CCOCC2)cc2c(=O)n3ccccc3nc2n1Cc1ccc(F)cc1` is higher in “hERG current change (%, negative = inhibition) at 1uM” value: -21.4% for the first, -19.2% for the second.

Going from `Cc1cc(/C([O-])=C(/C(=S)Nc2ccccc2)[n+]2ccccc2)c(C)n1-c1ccccc1` to `COc1cccc(NC(=O)C(Sc2nc3ccccc3c(=O)n2CC(C)C)c2ccccc2)c1` (stereo not drawn), the “hERG current change (%, negative = inhibition) at 1uM” value falls from 9.1% to 6.46%.

Going from `CCOc1ccc(N2C(=O)CC(N3CCc4ccccc43)C2=O)cc1` (stereo not drawn) to `CCOc1ccc(N2C(=O)CC(N3CCN(C4CCc5ccccc5C4)CC3)C2=O)cc1` (stereo not drawn), the “hERG current change (%, negative = inhibition) at 1uM” value falls from 5.06% to -65.5%.

Going from `Cc1ccc(N2C(=O)CC(N3CCN(c4ccccn4)CC3)C2=O)cc1` (stereo not drawn) to `Cc1ccc(N2C(=O)CC(N3CCN(C4CCc5ccccc5C4)CC3)C2=O)cc1` (stereo not drawn), the “hERG current change (%, negative = inhibition) at 1uM” value falls from -8.68% to -59%.

Compared with `COc1ccc(N2C(=O)CC(N3CCN(C4CCc5ccccc5C4)CC3)C2=O)cc1` (stereo not drawn), `O=C1CC(N2CCN(C3CCc4ccccc4C3)CC2)C(=O)N1c1ccccc1` (stereo not drawn) is lower in “hERG current change (%, negative = inhibition) at 1uM” value: -37.7% for the first, -42.7% for the second.

Compared with `O=C(CSc1nc2[nH]ncc2c(=O)[nH]1)Nc1ccc(F)cc1`, `COc1ccc(NC(=O)CSc2nnc(Cc3ccc(C)cc3)c(=O)n2N)cc1OC` is lower in “hERG current change (%, negative = inhibition) at 1uM” value: 13.3% for the first, 4% for the second.

First: CC(=O)Nc1ccc(S(=O)(=O)Nc2ccc(-c3ccc4nnc(C)n4n3)cc2)cc1
Second: Cc1cccc(NC(=O)c2c(C)nc3ccccn23)c1
The “hERG current change (%, negative = inhibition) at 1uM” value of the first is lower: -3.52% for the first, 3.98% for the second.

Going from `Cc1cccc(NC(=O)c2cc3c(=O)n4ccccc4nc3s2)c1` to `Cc1cccc(NC(=O)c2cc3c(=O)n4ccccc4nc3n(CC(C)C)c2=N)c1`, the “hERG current change (%, negative = inhibition) at 1uM” value falls from 11.5% to -52.2%.

Going from `COc1cccc(NC(=O)NC2(C(F)(F)F)Oc3ccccc3O2)c1` to `Cc1cc([N+](=O)[O-])ccc1NCc1ccccc1`, the “hERG current change (%, negative = inhibition) at 1uM” value falls from 8.19% to 4.76%.

Going from `Cc1cc(C)n(CC(=O)c2ccc(Br)cc2)c(=O)c1C#N` to `Cc1cccc(NC(=O)c2c(F)c(F)c(F)c(F)c2F)c1`, the “hERG current change (%, negative = inhibition) at 1uM” value rises from -2.8% to -0.482%.

Going from `CCCN(c1ccc(OCC)cc1)S(=O)(=O)c1ccc2c(c1)CCN2C(=O)CCC(=O)O` to `CCOC(=O)N1CCN(CC(=O)Nc2ccc([N+](=O)[O-])cc2C(=O)Nc2ccccc2F)CC1`, the “hERG current change (%, negative = inhibition) at 1uM” value falls from 12.5% to -5.13%.

Compared with `O=C(NCCN1CCOCC1)c1cc2c(=O)n3ccccc3nc2n1Cc1ccccc1`, `N=c1c(C(=O)NCc2ccccc2)cc2c(=O)n3ccccc3nc2n1CCCN1CCOCC1` is lower in “hERG current change (%, negative = inhibition) at 1uM” value: 8.53% for the first, -80.7% for the second.

First: N=c1c(C(=O)NCCc2ccccc2)cc2c(=O)n3ccccc3nc2n1CCCN1CCOCC1
Second: N=c1c(C(=O)NCc2ccc(F)cc2)cc2c(=O)n3ccccc3nc2n1CCCN1CCOCC1
The “hERG current change (%, negative = inhibition) at 1uM” value of the first is higher: -77.8% for the first, -91.8% for the second.

Going from `N=c1c(S(=O)(=O)c2ccccc2)cc2c(=O)n3ccccc3nc2n1CCCN1CCOCC1` to `Cc1ccc(S(=O)(=O)c2cc3c(=O)n4ccccc4nc3n(CCCN3CCOCC3)c2=N)cc1C`, the “hERG current change (%, negative = inhibition) at 1uM” value rises from -42.5% to 2.37%.

Compared with `N=c1c(C(=O)NCCN2CCOCC2)cc2c(=O)n3ccccc3nc2n1CCCN1CCOCC1`, `CCOc1ccc2[nH]c(=O)c(CN(CCN3CCOCC3)Cc3nnnn3C(C)(C)CC)cc2c1` is lower in “hERG current change (%, negative = inhibition) at 1uM” value: 13.2% for the first, 12.1% for the second.

Compared with `COc1cc(NC(=O)C/C(C)=N/NC(=O)C2CCCCC2)c(OC)cc1Cl`, `COc1cc(NC(=O)C/C(C)=N/NC(=O)C(=O)NC2CCCCC2)c(OC)cc1Cl` is lower in “hERG current change (%, negative = inhibition) at 1uM” value: 14.8% for the first, -66.8% for the second.

Compared with `O=C(NCc1cccnc1)C12CC3CC(CC(Cl)(C3)C1)C2`, `O=C(NCCS(=O)(=O)N1CCN(c2ccccc2F)CC1)C1CC(=O)N(c2ccccc2)C1` (stereo not drawn) is lower in “hERG current change (%, negative = inhibition) at 1uM” value: 19% for the first, 11.6% for the second.

Going from `Cc1cc([N+](=O)[O-])ccc1NC(=O)CN1CCN(Cc2ccccc2)CC1` to `Cc1ccccc1NC(=O)CN1CCN(Cc2ccccc2)CC1`, the “hERG current change (%, negative = inhibition) at 1uM” value rises from -73.7% to 1.75%.

Compared with `Cc1cc([N+](=O)[O-])ccc1NCc1cccc([N+](=O)[O-])c1`, `O=[N+]([O-])c1ccc(NC2CCN(Cc3ccccc3)CC2)c([N+](=O)[O-])c1` is lower in “hERG current change (%, negative = inhibition) at 1uM” value: -56.6% for the first, -60% for the second.

Compared with `O=C(CN1CCN(c2cccc(Cl)c2)CC1)Nc1ccc([N+](=O)[O-])cc1C(=O)Nc1ccccc1F`, `O=C(CN1CCN(Cc2ccccc2)CC1)Nc1ccc([N+](=O)[O-])cc1C(=O)Nc1ccccc1F` is lower in “hERG current change (%, negative = inhibition) at 1uM” value: 11.4% for the first, -56.8% for the second.

First: O=[N+]([O-])c1cc(C(F)(F)F)ccc1NC1CCN(Cc2ccccc2)CC1
Second: O=[N+]([O-])c1ccccc1NC1CCN(Cc2ccccc2)CC1
The “hERG current change (%, negative = inhibition) at 1uM” value of the first is higher: 3.28% for the first, -26.7% for the second.

First: O=S(=O)(CC(CN1CCCCC1)N1CCCCC1)c1ccccc1 (stereo not drawn)
Second: CC(=O)NNS(=O)(=O)c1ccc(-c2cc(C(F)(F)F)n(C)n2)s1
The “hERG current change (%, negative = inhibition) at 1uM” value of the first is higher: 6.73% for the first, 2.67% for the second.
